# Assay outcomes: PubChem, Buhrlage Lab, Dana-Farber Cancer Institute and Novartis Institutes for BioMedical Research (Cambridge, Mass)
# USP17 inh: inhibitors of human USP17 deubiquitinase; A8MUK1; purified USP17, Ub-rhodamine cleavage fluorescence, 3 h; inhibition, % at 50 µM; actives 6.5% (n = 47,000); AID 1645855
# USP30 block: blocks human USP30 ubiquitin-rhodamine cleavage; Q70CQ3; purified USP30, Ub-rhodamine cleavage fluorescence; inhibition, % at 25 µM; actives 5.3% (n = 47,000); AID 1645860
# USP28 inh: blocks human USP28 ubiquitin-rhodamine cleavage; actives 3% (n = 47,000); inhibition, % at 25 µM; AID 1645857; purified USP28, Ub-rhodamine cleavage fluorescence, 30 min; Q96RU2
# * marks the source's active call; other numbers are inactive results; i = inactive; · = no result given. Hits are enriched below; roughly 11% of the tested compounds scored in any of these assays. Cut-off read from the data, not from the text of the source: active = inhibition above about 30%; inactive = the rest.
SMILES,USP17 inh,USP30 block,USP28 inh
Cc1cc(C(=O)N2CCc3nc(C(=O)N(C)C)sc3CC2)no1,3,5,1
COc1cccc(C2NC(=O)c3c(sc4c3CCN(C)C4)N2)c1O (centres undefined),-50,-147,-43
O=C(Nc1cnc(N2CCCC2)nc1)c1c(F)cccc1Cl,-2,-1,3
O=C(CCc1ccccc1)N1CCN(c2nc3c(Cl)cccc3s2)CC1,26,38*,21
Cc1nc(-c2noc(-c3cccnc3)n2)cn1CC(=O)N1CCN(c2ccc(F)cc2)CC1,-3,0,-6
CC(C)c1nc2sc3c(SCC(=O)N(c4ccccc4)c4ccccc4)ncnc3c2c2c1COC(C)(C)C2,14,32*,7
CC(C)C(=O)O[C@H]1[C@H](C)C(=O)O[C@@H](C)[C@@H](NC(=O)c2cccc(NC=O)c2O)C(=O)O[C@@H]1C,45*,35*,18
O=C(Cn1c(=O)n(Cc2ccc3c(c2)OCO3)c(=O)c2ccccc21)c1ccccc1,23,36*,12
CCc1ccccc1OCCOCCN1CCN(C)CC1,-34,-17,-2
Cc1cc(=O)n(CC(=O)Nc2cccc(F)c2)c(N2CCCC2)n1,-7,-7,1
CCN(CC)c1cc(C)c2cc(NC(=O)CCc3ccc(OC)cc3)ccc2n1,13,5,46*
COc1ccc(CNc2nc(-c3ccccc3)nn2S(=O)(=O)c2ccc(C)cc2)cc1,5,30,12
CCOc1ncccc1C(=O)Nc1ccnn1C(C)C1CC1 (centres undefined),-1,0,-2
Cc1ccccc1-c1noc(-c2cccn(CC(=O)Nc3ccccc3F)c2=O)n1,8,-36,-24
COc1ccc(CNC(=O)CSc2cc(NCc3ccc(Cl)cc3)ncn2)cc1,-17,-37,-6
Cc1ccc(CNC(=O)C2CCCN(c3ccc4nncn4n3)C2)cc1 (centres undefined),-1,-8,0
Cn1c(=O)c(C(=O)NCc2ccc(F)cc2)nc2ccccc21,-9,·,·
CCn1c(=O)c(CCC(=O)NCc2ccccc2F)nc2c(C)nn(-c3ccccc3)c21,-19,-31,-10
CC1=NS(=O)(=O)N(Cc2ccccc2)C=C1C(=O)Nc1ccc(C)cc1,-119,i,-197
CCOC(=O)N1CCC(NC(=O)c2cc(C(=O)Nc3ccc(S(=O)(=O)N4CCCCC4)cc3)ccc2CO)CC1,77*,79*,42*
O=C1CCSc2ccccc2N1Cc1cccc(F)c1,-6,-16,17
O=c1[nH]c(C2CCN(S(=O)(=O)c3ccc(S(=O)(=O)NC4CC4)cc3)CC2)nc2c1nnn2Cc1cccc(Cl)c1,25,42*,38*
O=C(Nc1cc(S(=O)(=O)N2CCOCC2)ccc1N1CCCC1)c1cc(=O)[nH]c2ccccc12,-11,-79,-14
O=C(Cn1c(-c2ccccc2)ncc(C(=O)NC2CC2)c1=O)Nc1ccccc1,36*,73*,27
COc1ccc(-n2c(/C=C/c3cccc4ccccc34)nc3ccccc3c2=O)cc1,-9,9,3
SMILES,USP17 inh,USP30 block,USP28 inh
O=c1c(NCCN2CCCC2)nc2ccncc2n1Cc1ccccc1,66*,·,·
O=C(Cn1c(=O)c2sccc2n(CC(=O)OCc2ccccc2)c1=O)NCc1ccccc1Cl,16,12,7
CC1(C(=O)NC2CCCC2)Cn2c(ccc2-c2ccco2)C(=O)N1Cc1ccccc1 (centres undefined),30,-234,-10
Cc1cc(Cl)ccc1Nc1nc(N2CCN(C)CC2)nc2nccnc12,-1,-14,-16
Cc1cccc(N2CCN(C(=O)CN3C(=O)CN(C)C(=O)c4ccccc43)CC2C)c1 (centres undefined),-2,-3,-1
CNC(=O)N1CCCN(C2CCN(Cc3ccccc3)C2=O)CC1 (centres undefined),-3,30*,6
Cc1nc(C2CN(C(=O)c3c(C(C)C)noc3C)CCO2)cc(=O)[nH]1 (centres undefined),11,18,6
Cc1ccccc1CN1C(=O)CCSc2ccc(Cl)cc21,·,21,18
O=C(c1cscn1)N1CCOCC(Cc2ccc3[nH]ncc3c2)C1 (centres undefined),-7,8,-1
Cc1ccc(-c2nc3c(c(SCC(=O)NCc4ccco4)n2)COC(C)(C)C3)cc1,41*,20,18
CCc1ccc(S(=O)(=O)c2cn(CC(=O)Nc3ccccc3)c3ccccc3c2=O)cc1,-26,-58,-18
O=C(Nc1ccc(F)cc1F)NC1Cc2ccccc2C1,11,66*,27
O=C1c2cccc(O)c2C(=O)c2c(O)cccc21,-91,i,-166
